{"source": "PubChem BioAssay AID1159580", "about": "(chemical genetic matrix, 2015)", "test": "chemical genetic growth profiling, strain panel (AID 1159580);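 further: tested at 20 µM; growth read once vehicle control cultures reached saturation at 30 °C; 1 = growth at the plate median or of vehicle wells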", "conditions": "S. cerevisiae deletion strains, growth OD", "note": "“And” between values parts separate entries of the source, which are not always exact repeats. Identical values can stand only once. Out of some 5,500 compounds screened, about 2,000 (36%) were called active. Another 18% or so got no clear call; they are omitted. This is one part of the list. Unmarked numbers belong to inactive results. No stated cut-off is given here; in the data, active means normalized growth mostly below about 0.91 (no sharp cut-off); inconclusive means no clear call, values can overlap the other calls; inactive means mostly above about 0.92."}
{"smiles": "C[C@@H]1CC[C@H]2[C@@H](C)C(=O)O[C@@H]3O[C@@]4(C)CC[C@@H]1[C@]32OO4", "values": [{"measurement": "normalized growth", "setting": "locus YAL013W, strain DEP1, stronger effect = lower value", "result": 0.924}, {"measurement": "normalized growth", "setting": "locus YAL021C, strain ccr4, stronger effect = lower value", "result": "0.741 (active)"}, {"measurement": "normalized growth", "setting": "locus YAL026C, strain drs2, stronger effect = lower value", "result": "0.824 (active)"}, {"measurement": "normalized growth", "setting": "locus YAL030W, strain snc1, stronger effect = lower value", "result": "0.89 (active)"}, {"measurement": "normalized growth", "setting": "locus YBL061C, strain skt5, stronger effect = lower value", "result": "0.903 (active)"}, {"measurement": "normalized growth", "setting": "locus YBR009C, strain hhf1, stronger effect = lower value", "result": "0.788 (active)"}, {"measurement": "normalized growth", "setting": "locus YBR021W, strain FUR4, stronger effect = lower value", "result": 0.948}, {"measurement": "normalized growth", "setting": "locus YBR023C, strain chs3, stronger effect = lower value", "result": "0.906 (active)"}, {"measurement": "normalized growth", "setting": "locus YBR171W, strain sec66, stronger effect = lower value", "result": "0.889 (active)"}, {"measurement": "normalized growth", "setting": "locus YBR229C, strain ROT2, stronger effect = lower value", "result": 0.942}, {"measurement": "normalized growth", "setting": "locus YBR231C, strain swc5, stronger effect = lower value", "result": "0.713 (active)"}, {"measurement": "normalized growth", "setting": "locus YBR279W, strain paf1, stronger effect = lower value", "result": "0.864 (active)"}, {"measurement": "normalized growth", "setting": "locus YCL011C, strain gbp2, stronger effect = lower value", "result": "0.869 (active)"}, {"measurement": "normalized growth", "setting": "locus YCL016C, strain dcc1, stronger effect = lower value", "result": "0.837 (active)"}, {"measurement": "normalized growth", "setting": "locus YCL029C, strain bik1, stronger effect = lower value", "result": "0.887 (active)"}, {"measurement": "normalized growth", "setting": "locus YCL069W, strain vba3, stronger effect = lower value", "result": "0.924 (active)"}, {"measurement": "normalized growth", "setting": "locus YCR088W, strain abp1, stronger effect = lower value", "result": "0.921 (active)"}, {"measurement": "normalized growth", "setting": "locus YDL005C, strain med2, stronger effect = lower value", "result": 0.967}, {"measurement": "normalized growth", "setting": "locus YDL035C, strain GPR1, stronger effect = lower value", "result": "0.825 (active)"}, {"measurement": "normalized growth", "setting": "locus YDL040C, strain nat1, stronger effect = lower value", "result": 0.949}, {"measurement": "normalized growth", "setting": "locus YDL074C, strain BRE1, stronger effect = lower value", "result": 0.83}, {"measurement": "normalized growth", "setting": "locus YDL101C, strain DUN1, stronger effect = lower value", "result": 0.913}, {"measurement": "normalized growth", "setting": "locus YDL134C, strain PPH21, stronger effect = lower value", "result": "0.818 (active)"}, {"measurement": "normalized growth", "setting": "locus YDL185W, strain tfp1, stronger effect = lower value", "result": "0.875 (active)"}, {"measurement": "normalized growth", "setting": "locus YDL192W, strain arf1, stronger effect = lower value", "result": "0.867 (active)"}, {"measurement": "normalized growth", "setting": "locus YDR001C, strain nth1, stronger effect = lower value", "result": 0.932}, {"measurement": "normalized growth", "setting": "locus YDR069C, strain doa4, stronger effect = lower value", "result": "0.872 (active)"}, {"measurement": "normalized growth", "setting": "locus YDR101C, strain arx1, stronger effect = lower value", "result": "0.887 (active)"}, {"measurement": "normalized growth", "setting": "locus YDR137W, strain rgp1, stronger effect = lower value", "result": "0.388 (active)"}, {"measurement": "normalized growth", "setting": "locus YDR150W, strain NUM1, stronger effect = lower value", "result": "0.899 (active)"}, {"measurement": "normalized growth", "setting": "locus YDR159W, strain sac3, stronger effect = lower value", "result": "0.595 (active)"}, {"measurement": "normalized growth", "setting": "locus YDR162C, strain NBP2, stronger effect = lower value", "result": "0.817 (active)"}, {"measurement": "normalized growth", "setting": "locus YDR195W, strain ref2", "result": 0.956}, {"measurement": "normalized growth", "setting": "locus YDR297W, strain sur2, stronger effect = lower value", "result": "0.893 (active)"}, {"measurement": "normalized growth", "setting": "locus YDR318W, strain mcm21, stronger effect = lower value", "result": "0.841 (active)"}, {"measurement": "normalized growth", "setting": "locus YDR334W, strain swr1, stronger effect = lower value", "result": 0.917}, {"measurement": "normalized growth", "setting": "locus YDR335W, strain msn5, stronger effect = lower value", "result": "0.853 (active)"}, {"measurement": "normalized growth", "setting": "locus YDR388W, stronger effect = lower value", "result": "0.868 (active)"}, {"measurement": "normalized growth", "setting": "locus YDR392W, strain spt3, stronger effect = lower value", "result": "0.374 (active)"}, {"measurement": "normalized growth", "setting": "locus YDR502C, strain sam2, stronger effect = lower value", "result": "0.815 (active)"}, {"measurement": "normalized growth", "setting": "locus YEL003W, strain gim4, stronger effect = lower value", "result": "0.808 (active)"}, {"measurement": "normalized growth", "setting": "locus YEL037C, strain rad23, stronger effect = lower value", "result": "0.915 (active)"}, {"measurement": "normalized growth", "setting": "locus YEL061C, strain CIN8 (second series), stronger effect = lower value", "result": "0.889 (active)"}, {"measurement": "normalized growth", "setting": "locus YEL061C, strain CIN8, stronger effect = lower value", "result": "0.891 (active)"}, {"measurement": "normalized growth", "setting": "locus YER015W, strain faa2, stronger effect = lower value", "result": "0.761 (active)"}, {"measurement": "normalized growth", "setting": "locus YER016W, strain bim1, stronger effect = lower value", "result": "0.904 (active)"}, {"measurement": "normalized growth", "setting": "locus YER110C, stronger effect = lower value", "result": 0.932}, {"measurement": "normalized growth", "setting": "locus YER111C, strain swi4, stronger effect = lower value", "result": 0.93}, {"measurement": "normalized growth", "setting": "locus YER155C, strain BEM2 (second series), stronger effect = lower value", "result": "0.655 (active)"}, {"measurement": "normalized growth", "setting": "locus YER155C, strain BEM2, stronger effect = lower value", "result": "0.922 (active)"}, {"measurement": "normalized growth", "setting": "locus YER167W, strain BCK2, stronger effect = lower value", "result": "0.784 (active)"}, {"measurement": "normalized growth", "setting": "locus YFR010W, strain ubp6, stronger effect = lower value", "result": "0.841 (active)"}, {"measurement": "normalized growth", "setting": "locus YGL078C, strain dbp3, stronger effect = lower value", "result": 0.939}, {"measurement": "normalized growth", "setting": "locus YGL086W, strain mad1, stronger effect = lower value", "result": "0.827 (active)"}, {"measurement": "normalized growth", "setting": "locus YGL167C, strain pmr1, stronger effect = lower value", "result": 0.973}, {"measurement": "normalized growth", "setting": "locus YGL173C, strain kem1, stronger effect = lower value", "result": 0.907}, {"measurement": "normalized growth", "setting": "locus YGL227W, strain vid30, stronger effect = lower value", "result": 0.95}, {"measurement": "normalized growth", "setting": "locus YGL240W, strain doc1, stronger effect = lower value", "result": "0.757 (active)"}, {"measurement": "normalized growth", "setting": "locus YGL248W, strain PDE1, stronger effect = lower value", "result": "0.818 (active)"}, {"measurement": "normalized growth", "setting": "locus YGL253W, strain hxk2, stronger effect = lower value", "result": "0.707 (active)"}, {"measurement": "normalized growth", "setting": "locus YGR078C, strain PAC10, stronger effect = lower value", "result": "0.789 (active)"}, {"measurement": "normalized growth", "setting": "locus YGR135W, strain pre9, stronger effect = lower value", "result": "0.858 (active)"}, {"measurement": "normalized growth", "setting": "locus YGR252W, strain gcn5, stronger effect = lower value", "result": 0.854}, {"measurement": "normalized growth", "setting": "locus YHR013C, strain ard1, stronger effect = lower value", "result": "0.781 (active)"}, {"measurement": "normalized growth", "setting": "locus YHR027C, strain rpn1, stronger effect = lower value", "result": "0.781 (active)"}, {"measurement": "normalized growth", "setting": "locus YHR030C, strain SLT2, stronger effect = lower value", "result": "0.837 (active) and 0.62 (active)"}, {"measurement": "normalized growth", "setting": "locus YHR079C, strain IRE1 (second series), stronger effect = lower value", "result": "0.89 (active)"}, {"measurement": "normalized growth", "setting": "locus YHR079C, strain IRE1, stronger effect = lower value", "result": "0.654 (active)"}, {"measurement": "normalized growth", "setting": "locus YHR094C, strain hxt1, stronger effect = lower value", "result": 0.94}, {"measurement": "normalized growth", "setting": "locus YHR129C, strain ARP1, stronger effect = lower value", "result": "0.89 (active)"}, {"measurement": "normalized growth", "setting": "locus YHR142W, strain chs7, stronger effect = lower value", "result": "0.856 (active)"}, {"measurement": "normalized growth", "setting": "locus YHR200W, strain rpn10, stronger effect = lower value", "result": "0.851 (active)"}, {"measurement": "normalized growth", "setting": "locus YIL066C, strain RNR3, stronger effect = lower value", "result": "0.805 (active)"}, {"measurement": "normalized growth", "setting": "locus YIL073C, strain SPO22, stronger effect = lower value", "result": 0.741}, {"measurement": "normalized growth", "setting": "locus YIL125W, strain kgd1, stronger effect = lower value", "result": "0.893 (active)"}, {"measurement": "normalized growth", "setting": "locus YIR030C, strain dcg1, stronger effect = lower value", "result": "0.918 (active)"}, {"measurement": "normalized growth", "setting": "locus YJL092W, strain hpr5, stronger effect = lower value", "result": "0.859 (active)"}, {"measurement": "normalized growth", "setting": "locus YJL095W, strain BCK1 (second series), stronger effect = lower value", "result": "0.798 (active)"}, {"measurement": "normalized growth", "setting": "locus YJL095W, strain BCK1, stronger effect = lower value", "result": "0.625 (active) and 0.71 (active)"}, {"measurement": "normalized growth", "setting": "locus YJL115W, strain asf1, stronger effect = lower value", "result": "0.861 (active)"}, {"measurement": "normalized growth", "setting": "locus YJL129C, strain trk1, stronger effect = lower value", "result": "0.703 (active)"}, {"measurement": "normalized growth", "setting": "locus YJL134W, strain LCB3, stronger effect = lower value", "result": "0.927 (active)"}, {"measurement": "normalized growth", "setting": "locus YJL154C, strain vps35, stronger effect = lower value", "result": 0.928}, {"measurement": "normalized growth", "setting": "locus YJL164C, strain tpk1, stronger effect = lower value", "result": "0.871 (active)"}, {"measurement": "normalized growth", "setting": "locus YJL166W, strain qcr8, stronger effect = lower value", "result": "0.813 (active)"}, {"measurement": "normalized growth", "setting": "locus YJL168C, strain set2, stronger effect = lower value", "result": "0.915 (active)"}, {"measurement": "normalized growth", "setting": "locus YJL187C, strain SWE1 (second series), stronger effect = lower value", "result": "0.843 (active)"}, {"measurement": "normalized growth", "setting": "locus YJR043C, strain POL32, stronger effect = lower value", "result": 0.867}, {"measurement": "normalized growth", "setting": "locus YJR066W, strain TOR1, stronger effect = lower value", "result": "0.738 (active)"}, {"measurement": "normalized growth", "setting": "locus YJR075W, strain HOC1, stronger effect = lower value", "result": "0.79 (active)"}]}
